Source: PubChem
Compounds with a hit are over-represented: about 1.2% of the library has one in this group of screens.
NALP1 yeast inh: NALP1 inhibition; S. cerevisiae NALP1/ASC/caspase-1 growth, X-gal OD620, 72 h; inhibition, % at 10 µM; actives 0.61% (n = 280,000); in the data active means inhibition mostly above about 24%, no sharp cut-off; inactive means mostly below about 32%
PolyA inhibitor: inhibitors of polyadenylation in S. cerevisiae | S. cerevisiae SKY197-pL101 polyadenylation reporter, beta-gal luminescence; efflux-impaired pdr1/pdr3 knockout yeast; score 100 = 6 SD above DMSO | actives 0.02% (n = 300,000) | activity score, % at 12 µM;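 active means lowest replicate activity score at least 50, where 100 means six control SD above control mean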;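 further: yeast exposed to compound for 9 h at 30 °C; higher score means more reporter readthrough which indicates perturbed polyadenylation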
A3G deaminase: inhibitors of human APOBEC3G DNA deaminase; inhibition, % at 20 µM; actives 0.28% (n = 330,000); Q9HC16; recombinant A3G, ssDNA deamination FAM/TAMRA fluorescence; AID 493012;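 active means inhibition of at least 40% at 20 µM, with no more than 30% in the related APOBEC3A deaminase screen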;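 further: plate controls were DMSO wells with A3G for no effect and wells lacking A3G enzyme for full effect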
Target sequence (Q9HC16 whole entry, looked up): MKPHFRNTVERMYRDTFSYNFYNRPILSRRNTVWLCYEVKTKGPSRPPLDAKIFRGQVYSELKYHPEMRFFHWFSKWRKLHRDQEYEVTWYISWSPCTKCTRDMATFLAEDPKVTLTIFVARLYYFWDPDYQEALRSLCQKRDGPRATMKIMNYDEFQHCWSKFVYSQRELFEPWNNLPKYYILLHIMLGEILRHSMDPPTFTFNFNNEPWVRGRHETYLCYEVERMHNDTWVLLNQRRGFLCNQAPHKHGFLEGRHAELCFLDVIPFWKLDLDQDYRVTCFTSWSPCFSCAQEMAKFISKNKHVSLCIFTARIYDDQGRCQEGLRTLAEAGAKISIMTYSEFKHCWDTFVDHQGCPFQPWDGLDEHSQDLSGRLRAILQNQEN
A3A deaminase: inhibitors of human APOBEC3A DNA deaminase | recombinant A3A, FAM/TAMRA ssDNA deamination fluorescence | inhibition, % at 20 µM | P31941 | AID 493011 | actives 0.41% (n = 330,000);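 active means at least 40% inhibition at 20 µM here, with at most 30% in a related deaminase screen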;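 further: plate controls were A3A with DMSO for no effect and wells lacking A3A enzyme for full effect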
Target sequence (P31941 whole entry, looked up): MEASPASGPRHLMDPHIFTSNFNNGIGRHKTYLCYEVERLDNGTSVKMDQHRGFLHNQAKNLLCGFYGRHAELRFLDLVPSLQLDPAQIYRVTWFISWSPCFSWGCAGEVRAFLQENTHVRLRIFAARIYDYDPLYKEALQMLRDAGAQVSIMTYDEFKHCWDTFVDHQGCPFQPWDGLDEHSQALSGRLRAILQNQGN
The depositor's hits bear a star; / = not tested or not shown.

SMILES	NALP1 yeast inh	PolyA inhibitor	A3G deaminase	A3A deaminase
CCN(CC)CCNC(=O)c1cc2cc(Br)ccc2s1	5	-8	-5	3
Cc1cc(SCC(=O)N/N=C/c2ccc(C(=O)O)cc2)nc2ccccc12	16	-15	-6	-3
CCc1ccccc1N1CSC2=C(C#N)C(c3cc(OC)c(OC)cc3OC)CC(=O)N2C1 (stereo not given)	8	-28	46*	-3
COCC(=O)/C=C1\Sc2ccccc2N1C	-4	-14	-8	-3
Cc1ccc(-c2nnn(CC(=O)O)n2)cc1	-9	-3	-1	2
CC1=NCCN1S(=O)(=O)c1c(C(C)C)cc(C(C)C)cc1C(C)C	28*	-6	-7	4
CCc1ccc2[nH]c(=O)c(CN(Cc3ccco3)C(=S)NCC3CCCO3)cc2c1 (stereo not given)	38*	-11	-1	-2
Cc1cc(Br)ccc1NC(=O)CN(C)C(=O)CNC(=O)Cc1ccccc1	/	/	-8	0
Cc1ccc(OCC(=O)N2CCOCC2)cc1C	28	-4	-4	-2
O=C(Cn1c(-c2ccccc2)noc1=O)Nc1ccc(N2CCCCCC2)cc1	36*	-7	-7	-3
CN(c1ccccc1)S(=O)(=O)c1cccc(C(=O)OCC(=O)NCc2ccco2)c1	24*	-2	-16	-3
C[C@H]1C(=O)N(C)CCN1C(=O)c1ccccc1OC1CCN(S(C)(=O)=O)CC1	24*	0	-6	0
O=C(Nc1ccccc1)N1CCc2ccccc2C1	50*	1	-4	-4
COc1cc(/C=C2\CC/C(=C\c3cc(OC)c(O)c(OC)c3)C2=O)cc(OC)c1O	22	/	19	25
CCC(C)N(C(=O)COc1ccccc1C#N)C1CCS(=O)(=O)C1 (stereo not given)	/	-10	-9	-1
CC(CN1CCOCC1)OC(=O)C1COc2ccccc2O1 (stereo not given)	28*	-9	-3	-5
COc1ccccc1CN1CCNC(=O)C1CC(=O)N(C)Cc1nc(C)cs1 (stereo not given)	-5	-1	-7	1
COc1ccc(CC(=O)NNS(=O)(=O)c2ccccc2[N+](=O)[O-])cc1	11	-6	-9	-3
N#Cc1ccc(-c2nc3cc(Cl)ccc3c(=O)n2O)cc1	42*	35	-1	0
COc1ccc(OC)c(C2=NOC(C(=O)Nc3cc(C)on3)C2)c1 (stereo not given)	34*	-16	-7	-10
O=[N+]([O-])c1ccc(OCC(O)CN2CCN(c3ccccc3F)CC2)cc1 (stereo not given)	46*	-4	1	-1
CCSc1ccc([C@@H]2[C@@H]3C(=O)N(C)C(=O)[C@@H]3[C@]3(C(=O)OC)CCCCN23)cc1	/	1	-12	-2
O=C1/C(=C/c2cccnc2)Oc2cc(OS(=O)(=O)c3ccc(Cl)cc3)ccc21	41*	31	27	4
CCOC(=O)c1sc(-c2ccc(C(F)(F)F)cc2)nc1O	32*	-19	-18	-6
N#Cc1c(Cl)nc(-c2ccncc2)nc1-c1ccccc1	29	-4	-12	-6
SMILES	NALP1 yeast inh	PolyA inhibitor	A3G deaminase	A3A deaminase
CN(Cc1cccnc1)C(=O)c1cc(S(=O)(=O)Nc2ccccc2F)ccc1Cl	/	/	-1	0
CC(=O)Nc1ccc(NC(=O)Nc2ccccc2C)cc1	-9	0	21	0
O=C(/C=C/c1cccc([N+](=O)[O-])c1)c1ccc2c(c1)OCCO2	40*	-6	-3	6
CC1(CCc2ccccc2)NC(=S)N(c2ccccc2)N1 (stereo not given)	25	6	/	/
c1ccc(-n2cc(CNCCc3cscn3)c(-c3ccc4c(c3)OCO4)n2)cc1	32*	-20	-3	1
COc1cc(/C=C2/CCC/C(=C\c3cc(O)c(OC)c(Cl)c3)C2=O)cc(Cl)c1O	24*	-21	3	6
CCOc1ccc(Cl)cc1S(=O)(=O)n1cnc2cc(C)c(C)cc21	41*	-6	-7	-3
C/C(=N\NC(=O)c1ccc(Cl)cc1)c1ccccn1	36*	-45	0	0
Cc1sc2nc(CSc3nc4ccccc4s3)[nH]c(=O)c2c1C	36*	14	-14	3
CC(C)(C)NC(=O)CSc1nc2ccc(NC(=O)CSc3nnnn3Cc3ccccc3)cc2s1	0	-6	-11	-6
Cc1ccc(NC(=O)C2CCCN2C(=O)NC2CCCCC2)cc1 (stereo not given)	25*	-8	-8	0
O=c1[nH]cc(O)c(=O)[nH]1	9	-17	-8	-4
CSc1nc2nc(-c3ccccc3)cc(C(F)(F)F)n2n1	27*	5	-5	-2
COc1ccc(CC(=O)OC(C)CN2CCOCC2)cc1 (stereo not given)	29*	22	-3	0
CN1/C(=C/c2cc[n+](C)c3ccccc23)C=Cc2ccccc21	0	/	/	/
O=C(CCc1nc(-c2ccccc2)c(-c2ccccc2)o1)OCc1ccc(Cl)cc1	37*	3	-4	-2
C=CCn1c(SCC(=O)c2c(N)n(C)c(=O)n(C)c2=O)nnc1-c1ccccc1F	37*	4	-8	-1
N[C@@H](Cc1ccccc1)C(=O)N1CCC(C(=O)NCC(=O)NCC(=O)O)CC1	-2	-7	-4	2
Cc1ccccc1NC(=S)NCc1ccc2c(c1)cc(C)n2C	28	0	-4	-5
CCN1CCN(c2c(Cl)cccc2NC(=O)c2ccc([N+](=O)[O-])o2)CC1	31*	-5	-3	-5
CCS(=O)(=O)N1CCC(C(=O)NCc2cc(OC)ccc2OC)CC1	41*	-6	-1	0
CC(=O)Nc1ncnc2c1c(-c1ccc(Cl)cc1)nn2C(C)(C)C	42*	-46	-9	-2
O=C(NCC1COc2ccccc2O1)c1ccc(F)c(S(=O)(=O)N2CCOCC2)c1 (stereo not given)	/	/	-4	0
COc1ccc(NCc2ccc([N+](=O)[O-])s2)c(OC)c1	52*	/	/	/
CC(C)CS(=O)(=O)C1=NN2C(=N)/C(=C\c3ccc(OC(=O)c4ccco4)cc3)C(=O)N=C2S1	2	-3	-1	-2
SMILES	NALP1 yeast inh	PolyA inhibitor	A3G deaminase	A3A deaminase
C[C@H](NC(=O)c1nc[nH]c1C(=O)N1CCN(c2ccccc2)CC1)c1ccccc1	/	/	-13	-3
CC(C)c1nnc(NC(=O)COc2ccc3c(c2)OCO3)s1	30*	-3	-15	-2
O=C(Nc1cc(Cl)ccc1-n1cncn1)c1ccc([N+](=O)[O-])s1	45*	-4	3	17
O=C(NCc1ccccc1CN1CCCCC1)c1ccc(Cl)cc1N1CCCC1=O	/	/	48	32
O=c1oc2ccc(Br)cc2cc1-c1nc2ccccc2o1	-1	-18	-2	-5
Cc1cc(O)c(-c2cc(C(=O)Nc3cccnc3)[nH]n2)cc1C	37*	20	0	3
CC(=O)N(/N=C/c1ccc(C)cc1)c1nc(CCl)cs1	-15	-17	-2	0
CCS(=O)(=O)c1ccc2oc(SCC(=O)Nc3ccc(OC)cc3)nc2c1	-30	7	-7	-2
CCN1CCN(CCNC(=O)c2ccc(CS(=O)c3ccc(Cl)cc3)o2)CC1 (stereo not given)	-7	-4	-5	-5
CCCCC(=O)Nc1ccc(Br)cn1	15	1	-6	-5
